# PubChem BioAssay (Tox21)
# “And” between values parts separate entries of the source, which are not always exact repeats. Equal entries are not always repeated. Records with an inconclusive call do not appear. A call without a number means that no potency is given here. Where a structure was tested more than once in an assay, its records may differ in their call. The source made the active and inactive calls. Unless noted, the call rests on the fitted dose curve; in most records, active means well fitted curve in the direction sought with a large enough effect in the repeat runs; inconclusive means weak or mixed curves; inactive means no such curve, though single readings can be large; an effect the other way counts as inactive or inconclusive.
# What was measured:
# [1] = A CellTox Green Cytotoxicity Assay to monitor cytotoxicity in HepG2 cells - 8 hour (AID 1224890); further: nearly all actives have a fitted effect of over 45% in size; further: potency means the concentration at half of the fitted maximal effect
# Method in brief: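 HepG2 cells were seeded together with the CellTox Green dye at 600 cells/well, left 5 h at 37 C/5% CO2, then given compounds in DMSO. Fluorescence from dye bound to dead-cell DNA was read repeatedly over 40 h of treatment at 37 C.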
# [2] = qHTS assay to identify small molecule antagonists of the estrogen receptor alpha (ER-alpha) signaling pathway using the BG1 cell line in the presence of 0.1 nM 17-beta-estradiol - cell viability counter screen (AID 1259241); further: nearly all actives have a fitted effect of over 40% in size
# Method in brief: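 Viability in VM7Luc4E2 cells after 22 hr compound exposure under 0.1 nM 17beta-estradiol stimulation, by CellTiter-Fluor.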
# [3] = qHTS assay to identify small molecule antagonists of the androgen receptor (AR) signaling pathway using the MDA cell line in the presence of 0.5 nM R1881 - cell viability counter screen (AID 1259242); further: nearly all actives have a fitted effect of over 45% in size; further: potency means the concentration at half of the fitted maximal effect
# Method in brief: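 MDA-kb2 cells (human breast carcinoma, stably carrying MMTV-luciferase reporter) were exposed to compounds with 0.5 nM R1881 (final) for 16 hr at 37C, 0% CO2; viability then read as live-cell protease fluorescence (CellTiter-Fluor, 30 min) in the same wells.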
# [4] = qHTS assay to identify small molecule HDAC inhibitors (AID 1259364); further: nearly all actives have a fitted effect of over 45% in size; further: potency means the concentration at half of the fitted maximal effect
# Method in brief: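 Wild-type HCT-116 cells were plated overnight, exposed to compounds for 2 h at 37 °C, then given HDAC-Glo class I/II luminogenic reagent for 30 min at room temperature before luminescence was read.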
# [5] = qHTS assay to identify small molecule HDAC inhibitors - cell viability counter screen (AID 1259365); further: series mostly up to about 92 µM; nearly all actives have a fitted effect of over 50% in size
# Method in brief: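 Cytotoxicity was gauged in wild-type HCT-116 cells after a brief 2hr treatment with DMSO-dissolved compounds at 37C and 5% CO2, using CellTiter-Glo luminescence developed for 30min at room temperature.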
# [6] = qHTS assay to identify small molecule agonists of the sonic hedgehog signaling (Shh) pathway - cell viability counter screen (AID 1259366); further: nearly all actives have a fitted effect of over 50% in size; further: potency means the concentration at half of the fitted maximal effect
# Method in brief: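 Stable Gli1-Luc NIH/3T3 clone, 2,000 cells/well. Compound exposure 24hr at 37C. Read-out: CellTiter-Fluor fluorescence.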
# [7] = qHTS assay to identify small molecule antagonists of the sonic hedgehog signaling (Shh) pathway - cell viability counter screen (AID 1259367); further: nearly all actives have a fitted effect of over 55% in size; further: potency means the concentration at half of the fitted maximal effect
# Method in brief: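 NIH/3T3-derived Gli1-Luc reporter cells, 2,000/well, plated 4 hr before compound addition, then stimulated with conditioned medium for 24 hr at 37C. Viability measured in the same wells by CellTiter-Fluor fluorescence, reagent added at 23 hr for 1 hr.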
# [8] = qHTS assay to identify small molecule agonists of the sonic hedgehog signaling (Shh) pathway (AID 1259368; calls by dose curve; further: series mostly up to about 92 µM; nearly all actives have a fitted effect of over 15% in size)
# Method in brief: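 NIH/3T3-derived 3T3Gli1-Luc cells carrying a stably integrated Gli1 response element–firefly luciferase reporter were plated, left 4 hr at 37 C, then given compounds in DMSO for 24 hr. Luminescence was read 30 min after adding luciferase reagent.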
# [9] = qHTS assay to identify small molecule antagonists of the sonic hedgehog signaling (Shh) pathway (AID 1259369; calls by dose curve; further: nearly all actives have a fitted effect of over 45% in size; further: potency means the concentration at half of the fitted maximal effect)
# Method in brief: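 NIH/3T3-derived 3T3Gli1-Luc cells with stably integrated Gli1-Luc reporter were preincubated 4hr at 37 C, then given compounds in DMSO plus Shh conditioned medium and incubated 24hr. Firefly luciferase luminescence read after 30min reagent at room temperature.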
# [10] = molecular target: Estrogen receptor beta (Homo sapiens) (UniProt Q92731); assay: qHTS assay to identify small molecule antagonists of the estrogen receptor beta (ER-beta) signaling pathway (AID 1259378; active means well fitted inhibition curve with a large enough effect in the signal ratio in the repeat runs, not every such curve was filed as active; the % refers to the signal ratio; further: potency means the concentration at half of the fitted maximal effect)
# Method in brief: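 ER-beta-UAS-bla HEK293T cells in 2% charcoal-stripped FBS medium treated with compound plus 1nM final 17-beta-estradiol for 16 hr at 37C. Beta-lactamase reporter read by FRET substrate fluorescence after 2 hours at room temperature.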
# [11] = qHTS assay to identify small molecule agonists of the androgen receptor (AR) signaling pathway in the presence of an antagonist - cell viability counter screen (AID 1259379); further: nearly all actives have a fitted effect of over 25% in size; further: potency means the concentration at half of the fitted maximal effect
# Method in brief: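 MDA-kb2 human breast carcinoma cells (stable MMTV-luciferase, AR/GR responsive) were seeded 3,000 cells/well, pre-incubated 5 hr at 37C without CO2, then given 3.0uM nilutamide and compounds at 15 concentrations for 16 hr. Viability was read by CellTiter-Fluor fluorescence.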
# [12] = qHTS assay to identify small molecule agonists of the estrogen receptor beta (ER-beta) signaling pathway - cell viability counter screen (AID 1259380); further: nearly all actives have a fitted effect of over 30% in size; further: potency means the concentration at half of the fitted maximal effect
# Method in brief: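 ER-beta-UAS-bla HEK293T cells in medium with 2% charcoal-stripped FBS were preincubated 6 hr at 37C, dosed with compound in DMSO for 16 hr, then after the bla read, CellTiter-Glo was added for 30 min at room temperature; luminescence recorded.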
# [13] = qHTS assay to identify small molecule antagonists of the estrogen receptor beta (ER-beta) signaling pathway - cell viability counter screen (AID 1259382); further: nearly all actives have a fitted effect of over 55% in size; further: potency means the concentration at half of the fitted maximal effect
# Method in brief: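 ER-beta-UAS-bla HEK293T cells (2,000/well, 2% charcoal-stripped FBS) were pre-incubated 6 hr at 37C, then given compound plus 1nM final 17-beta-estradiol for 16 hr. Viability was read in the same wells by CellTiter-Glo luminescence after 30 min at room temperature.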
# [14] = qHTS assay to identify small molecule agonists or antagonists of the thyroid stimulating hormone receptor (TSHR) signaling pathway - wild type cell line counter screen (AID 1259384; calls by dose curve)
# Method in brief: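 Wild-type Hek293 cells, 800/well, 18 h at 37C, then compound with Ro20-1724 for 30 min RT. cAMP by HTRF (cAMP-d2/anti-cAMP cryptate), 1 h RT, fluorescence read. 15 concentrations, triplicates.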
# [15] = molecular target: Estrogen receptor (Homo sapiens) (UniProt P03372); assay: qHTS assay to identify small molecule antagonists of the estrogen receptor alpha (ER-alpha) signaling pathway using the BG1 cell line in the presence of 0.1 nM 17-beta-estradiol (AID 1259244); further: nearly all actives have a fitted effect of over 50% in size
# Method in brief: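 VM7Luc4E2 cells (endogenous full-length ER-alpha, stable 4xERE-luciferase) were grown 5 days in phenol red-free medium with charcoal-stripped FBS, then exposed 22 h at 37C to compounds plus 0.1 nM (final) 17beta-estradiol; ONE-Glo luminescence read-out.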
# [16] = molecular target: Estrogen receptor (Homo sapiens) (UniProt P03372); assay: qHTS assay to identify small molecule agonists of the estrogen receptor alpha (ER-alpha) signaling pathway in the presence of an antagonist (AID 1259383; calls by dose curve; further: top concentration of the series differs between compounds; nearly all actives have a fitted effect of over 15% in size)
# Method in brief: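 VM7Luc4E2 cells (endogenous full-length ER-alpha, 4×ERE-luciferase) were precultured 5 days in phenol red-free medium with 10% charcoal-stripped FBS, given 10.0nM ICI-182,780 (final), then treated with compounds at 15 concentrations for 22hr at 37C; luminescence read with ONE-Glo.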
# [17] = molecular target: Estrogen receptor beta (Homo sapiens) (UniProt Q92731); assay: qHTS assay to identify small molecule agonists of the estrogen receptor beta (ER-beta) signaling pathway (AID 1259377; active means well fitted activation curve with a large enough effect in the signal ratio in the repeat runs, not every such curve was filed as active; the % refers to the signal ratio)
# Method in brief: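 Measured by fluorescence intensity from a B/G FRET beta-lactamase substrate (2 h, room temperature) in ER-beta-UAS-bla HEK293T cells treated with DMSO-dissolved compounds for 16 hr at 37C and 5% CO2.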
# [18] = molecular target: Androgen receptor (Homo sapiens) (UniProt P10275); assay: qHTS assay to identify small molecule antagonists of the androgen receptor (AR) signaling pathway using the MDA cell line in the presence of 0.5 nM R1881 (AID 1259243); further: potency means the concentration at half of the fitted maximal effect; nearly all actives have a fitted effect of over 50% in size
# Method in brief: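 MDA-kb2 human breast carcinoma cells carrying an MMTV-luciferase reporter (AR- and GR-responsive) were plated, rested 5 hr at 37C, dosed with compounds, then stimulated with 0.5 nM R1881 (final) for 16 hr; luminescence was read after ONE-Glo.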
# [19] = molecular target: Androgen receptor (Homo sapiens) (UniProt P10275); assay: qHTS assay to identify small molecule agonists of the androgen receptor (AR) signaling pathway in the presence of an antagonist (AID 1259381; calls by dose curve; further: nearly all actives have a fitted effect of over 15% in size)
# Method in brief: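 MDA-kb2 human breast carcinoma cells carrying an MMTV-luciferase reporter (AR- and GR-responsive) were treated with compounds at 15 concentrations plus 3.0uM final nilutamide for 16hr at 37C without CO2; luminescence was read after ONE-Glo addition.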
# [20] = qHTS assay to identify small molecule phospholipidosis (PLD) inducers (AID 1259344; active means well fitted curve in the direction sought with a large enough effect; an effect the other way counts as inactive or inconclusive)
# Method in brief: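 HepG2 cells, 900/well, treated with compound plus LipidTOX Red for 24 h at 37 C; amiodarone positive and DMSO negative controls. Fixed with paraformaldehyde/Hoechst, then high-content imaging scored LipidTOX pit count and integrated intensity per well and per cell.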
# Chain of Estrogen receptor (Homo sapiens) (P03372 whole entry, looked up): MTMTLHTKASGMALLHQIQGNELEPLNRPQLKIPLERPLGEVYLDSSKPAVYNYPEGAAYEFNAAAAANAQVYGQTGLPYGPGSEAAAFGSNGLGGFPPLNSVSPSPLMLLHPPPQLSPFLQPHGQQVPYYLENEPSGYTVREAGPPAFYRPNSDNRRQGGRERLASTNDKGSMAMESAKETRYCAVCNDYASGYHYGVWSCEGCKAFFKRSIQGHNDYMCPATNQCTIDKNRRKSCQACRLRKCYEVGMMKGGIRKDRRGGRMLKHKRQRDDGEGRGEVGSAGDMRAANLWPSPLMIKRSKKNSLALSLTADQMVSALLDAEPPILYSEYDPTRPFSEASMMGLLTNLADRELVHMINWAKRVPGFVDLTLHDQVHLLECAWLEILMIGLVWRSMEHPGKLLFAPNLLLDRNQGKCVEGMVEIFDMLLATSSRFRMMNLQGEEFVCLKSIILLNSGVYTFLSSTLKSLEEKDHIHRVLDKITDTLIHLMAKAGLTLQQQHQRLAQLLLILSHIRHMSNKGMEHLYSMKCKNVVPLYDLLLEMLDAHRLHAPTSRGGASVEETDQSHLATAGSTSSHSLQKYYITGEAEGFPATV
# Chain of Estrogen receptor beta (Homo sapiens) (Q92731 whole entry, looked up): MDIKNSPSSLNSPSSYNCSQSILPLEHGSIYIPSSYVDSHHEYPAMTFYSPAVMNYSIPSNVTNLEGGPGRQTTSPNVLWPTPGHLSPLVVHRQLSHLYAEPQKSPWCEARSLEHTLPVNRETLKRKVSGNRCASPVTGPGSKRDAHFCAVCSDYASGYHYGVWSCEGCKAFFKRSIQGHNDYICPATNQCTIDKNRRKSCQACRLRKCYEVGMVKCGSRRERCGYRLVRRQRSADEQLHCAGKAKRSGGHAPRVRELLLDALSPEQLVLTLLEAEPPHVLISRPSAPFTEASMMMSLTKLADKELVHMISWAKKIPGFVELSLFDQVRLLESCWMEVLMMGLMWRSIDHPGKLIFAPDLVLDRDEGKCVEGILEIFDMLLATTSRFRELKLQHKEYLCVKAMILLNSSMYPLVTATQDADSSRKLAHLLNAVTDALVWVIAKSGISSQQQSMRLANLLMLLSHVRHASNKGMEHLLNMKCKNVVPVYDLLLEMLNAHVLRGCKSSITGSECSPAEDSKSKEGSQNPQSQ
# Chain of Androgen receptor (Homo sapiens) (P10275 whole entry, looked up): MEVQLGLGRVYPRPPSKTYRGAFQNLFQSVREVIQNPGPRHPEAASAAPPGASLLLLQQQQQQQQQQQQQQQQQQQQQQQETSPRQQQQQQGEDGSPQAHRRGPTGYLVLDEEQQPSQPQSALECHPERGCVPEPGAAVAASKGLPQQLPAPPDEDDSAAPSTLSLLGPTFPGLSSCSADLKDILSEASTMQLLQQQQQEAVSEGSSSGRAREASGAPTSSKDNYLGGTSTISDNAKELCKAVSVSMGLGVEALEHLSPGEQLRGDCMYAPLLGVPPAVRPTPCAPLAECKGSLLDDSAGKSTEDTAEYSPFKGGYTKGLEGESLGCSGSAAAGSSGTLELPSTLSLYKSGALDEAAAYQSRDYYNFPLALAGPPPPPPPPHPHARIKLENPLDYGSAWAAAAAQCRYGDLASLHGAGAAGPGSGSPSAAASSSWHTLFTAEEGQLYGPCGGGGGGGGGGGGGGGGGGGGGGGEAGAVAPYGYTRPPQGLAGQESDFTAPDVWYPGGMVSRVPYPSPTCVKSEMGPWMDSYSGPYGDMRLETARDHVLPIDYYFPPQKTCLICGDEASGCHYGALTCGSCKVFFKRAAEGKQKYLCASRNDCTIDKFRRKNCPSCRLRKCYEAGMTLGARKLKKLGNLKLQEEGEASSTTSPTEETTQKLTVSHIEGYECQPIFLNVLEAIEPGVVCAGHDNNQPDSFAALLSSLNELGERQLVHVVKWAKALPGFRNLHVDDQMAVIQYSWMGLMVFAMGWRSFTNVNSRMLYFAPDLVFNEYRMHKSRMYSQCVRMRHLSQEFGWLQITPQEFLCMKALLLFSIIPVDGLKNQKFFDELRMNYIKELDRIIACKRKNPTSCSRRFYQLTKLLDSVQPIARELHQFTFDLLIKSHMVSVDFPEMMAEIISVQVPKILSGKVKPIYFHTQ
SMILES,Potency [1],Potency [2],Potency [3],Potency [4],outcome [5],Potency [6],Potency [7],Potency [8],Potency [9],Potency [10],Potency [11],Potency [12],Potency [13],outcome [14],Potency [15],Potency [16],Potency [17],Potency [18],Potency [19],outcome [20]
CC(C)N(C(=O)SCC(Cl)=C(Cl)Cl)C(C)C,inactive,inactive,inactive,inactive,inactive,inactive,inactive,inactive,inactive,inactive,inactive,inactive,inactive,inactive,–,–,–,–,–,–
Cc1ccc(OP(=O)(Oc2ccc(C)cc2)Oc2ccc(C)cc2)cc1,inactive,inactive,inactive,–,inactive,inactive,inactive,inactive,inactive,–,inactive,68.5 µM (active),–,inactive,–,–,–,–,–,–
Nc1ccc(-c2ccc(N)c(N)c2)cc1N,inactive,inactive,inactive,54.3 µM (active),inactive,–,inactive,inactive,13.6 µM (active),48.4 µM (active),inactive,–,inactive,inactive,–,–,–,–,–,–
CC(O)CCO (configuration not stated),inactive,inactive,inactive,inactive,inactive,inactive,inactive,inactive,inactive,inactive,inactive,inactive,inactive,inactive,–,–,–,–,–,–
c1ccc(-c2cccc(-c3ccccc3)c2)cc1,inactive,inactive,inactive,–,inactive,inactive,inactive,inactive,inactive,–,inactive,19.5 µM (active) and 30.6 µM (active),–,inactive,inactive,inactive,–,–,–,–
N#CCCCl,inactive,inactive,inactive,–,inactive,inactive,inactive,inactive,inactive,–,inactive,inactive,inactive,inactive,–,–,–,–,–,–
C=CC(=O)OCCO,inactive,inactive,inactive,–,inactive,–,–,inactive,24.7 µM (active) and 27.3 µM (active),inactive,inactive,inactive,inactive,inactive,–,–,–,–,–,–
CN(C)c1ccc(C(=O)c2ccc(N(C)C)cc2)cc1,inactive,inactive,inactive,inactive and 48.6 µM (active),inactive,inactive,inactive and 21.7 µM (active),inactive,inactive and 24.3 µM (active),inactive,–,inactive,inactive,inactive,–,–,inactive,–,–,–
O=[N+]([O-])c1c(Cl)c(Cl)c(Cl)c(Cl)c1Cl,inactive,inactive,–,inactive,inactive,inactive and 43.3 µM (active),inactive,inactive,inactive,inactive,60.8 µM (active) and 48.6 µM (active),inactive,–,–,inactive,inactive,–,27.2 µM (active) and 27.3 µM (active),inactive,–
Oc1cc(Cl)ccc1Oc1ccc(Cl)cc1Cl,22.4 µM (active) and 16.9 µM (active),inactive,31.4 µM (active),inactive,inactive,31.4 µM (active) and inactive,31.4 µM (active) and inactive,inactive,5.58 µM (active),–,27.9 µM (active),39.5 µM (active),41.8 µM (active),–,–,–,–,–,–,inactive
Cc1cc(C)cc(C)c1,inactive,inactive,inactive,inactive,inactive,inactive,inactive,inactive,inactive,inactive,inactive,inactive,inactive,inactive,–,–,–,–,–,–
c1ccc(NNc2ccccc2)cc1,inactive,inactive,inactive,15.4 µM (active),inactive,inactive,inactive,inactive,inactive,inactive,inactive,inactive,–,inactive,–,–,inactive,–,–,–
Cc1ccccc1[N+](=O)[O-],inactive,inactive,inactive,–,inactive,inactive,inactive,inactive,inactive,inactive,inactive,inactive,inactive,inactive,inactive,inactive,–,–,–,–
